Some test systems named below: SK-MEL-2 melanoma; EKVX NSCLC; UO-31 renal; TK-10 renal; ACHN renal; CAKI-1 renal; A498 renal; CCRF-CEM leukemia; MOLT-4 leukemia.
Experiment in all cases: NCI-60 one-dose screen, 48 h (100 = growth as untreated, 0 = no growth, -100 = all killed)
What all share (conditions): 10 µM

We go through twelve molecules from PubChem BioAssay (NCI).

Compounds without any hit were thinned out: in the full panel of roughly 83,000, 20% have a hit.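 Cell lines were cultured in 96-well plates, exposed to a single compound concentration, and assessed for percent growth 48 hours later.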 A number with no mark means an inactive call. Activity calls are given as the source filed them. Rule for the calls: active = growth percent below 10; inactive = the rest.

Regarding `c1ccc(C2CCCCC2)c(OCCCCCN2CCNCC2)c1`, the growth is 82% with SK-MEL-2 melanoma; 67.4% in the experiment with EKVX NSCLC; 66.6% in the experiment with UO-31 renal; 83.2% in the experiment on TK-10 renal; 53.3% in the experiment on ACHN renal; 66.2% in the experiment on CAKI-1 renal. The growth is 52.4% in the experiment with A498 renal, 27.1% in the experiment on CCRF-CEM leukemia and 33.5% with MOLT-4 leukemia.

In the case of `COC(=O)c1cnc2c(c1)Oc1ccccc1-c1ccnn1-2`, the growth with SK-MEL-2 melanoma is 96.3%; in the experiment with EKVX NSCLC, 92.1%; in the experiment with UO-31 renal, 80.8%; in the experiment on TK-10 renal it was 95.3%; in the experiment on ACHN renal, 101%; in the experiment with CAKI-1 renal it was 86.8%. For the same molecule, the figures for the growth with A498 renal, with CCRF-CEM leukemia and with MOLT-4 leukemia were 90.4%, 94.9% and 91.1%, respectively.

As to `CNC(=O)c1cc(Oc2ccc(NC(=O)Nc3ccc(Cl)c(OC(C)C)c3)c(F)c2)ccn1`, the growth in the experiment with SK-MEL-2 melanoma was 50.2%; with EKVX NSCLC it was 34.8%; with UO-31 renal, 45.2%; in the experiment with TK-10 renal, 66.7%; in the experiment with ACHN renal, 41.9%; in the experiment on CAKI-1 renal it was 64.1%. In addition, the growth was 48.7% in the experiment on A498 renal, 46.8% in the experiment with CCRF-CEM leukemia and 30.9% with MOLT-4 leukemia.

On to `CNC(=S)Sc1ccc([N+](=O)[O-])cc1[N+](=O)[O-]`, for which the growth was 90.7% in the experiment on SK-MEL-2 melanoma; 72.1% with EKVX NSCLC; 60.2% in the experiment with UO-31 renal; 84.3% with TK-10 renal; 37.3% in the experiment on ACHN renal; 27% in the experiment on CAKI-1 renal. Besides, the figures for the growth with A498 renal, with CCRF-CEM leukemia and in the experiment with MOLT-4 leukemia were 80.6%, 12.7% and 43.7%, respectively.

`Nc1nsc(C(=O)c2ccc(O)cc2)n1`: the growth in the experiment on SK-MEL-2 melanoma is 102%; with EKVX NSCLC, 97.9%; with UO-31 renal it was 79.5%; with TK-10 renal, 108%; with ACHN renal it was 91.1%; in the experiment with CAKI-1 renal, 92%. Also, the growth in the experiment on A498 renal was 115%; in the experiment on CCRF-CEM leukemia, 89.8%; in the experiment with MOLT-4 leukemia, 110%.

As to `O=C(N/N=c1/ccoc2cccnc12)N1CCN(c2ncccn2)CC1`, the growth in the experiment on SK-MEL-2 melanoma was 11.8%; in the experiment with EKVX NSCLC, 17.4%; with UO-31 renal it was 24.8%; with TK-10 renal, 27.4%; in the experiment on ACHN renal it was 25.1%; in the experiment with CAKI-1 renal, 26%. For the same molecule, the growth in the experiment on A498 renal was 45.3%; with CCRF-CEM leukemia it was 30.5%; in the experiment with MOLT-4 leukemia, 8.23% (active).

For `NC1CCC(Nc2nc(NCc3cc(Cl)ccc3O)c3ncn(C4CCCC4)c3n2)CC1` (stereo not drawn), the growth with SK-MEL-2 melanoma was -73.7% (active); in the experiment on EKVX NSCLC, -18.7% (active); in the experiment with UO-31 renal, 1.65% (active); in the experiment on TK-10 renal, -3.98% (active); with ACHN renal it was -5.98% (active); in the experiment with CAKI-1 renal, 9.61% (active). Moreover, the growth is -67.1% (active) with A498 renal, -0.96% (active) in the experiment with CCRF-CEM leukemia and -15.5% (active) with MOLT-4 leukemia.

For `Cc1nc2cc(-n3c(-c4ccc(F)cc4)nc4ccccc4c3=O)ccc2n1Cc1ccccc1`, the growth in the experiment on SK-MEL-2 melanoma was 31.8%; in the experiment with EKVX NSCLC, 55.9%; in the experiment with UO-31 renal it was 35.7%; in the experiment with TK-10 renal, 30.5%; in the experiment on ACHN renal, 3.65% (active); in the experiment with CAKI-1 renal, 30.6%. For the same molecule, the figures for the growth with A498 renal, in the experiment with CCRF-CEM leukemia and with MOLT-4 leukemia were -5.66% (active), 65.9% and 34.7%, respectively.

Regarding `Nc1ccn([C@@H]2O[C@H](COP(=O)(O)O[C@@H]3C[C@H](n4cc(F)c(=O)[nH]c4=O)O[C@@H]3COP(=O)(O)O[C@@H]3C[C@H](n4cc(F)c(=O)[nH]c4=O)O[C@@H]3COP(=O)(O)O[C@@H]3C[C@H](n4cc(F)c(=O)[nH]c4=O)O[C@@H]3COP(=O)(O)O[C@@H]3C[C@H](n4cc(F)c(=O)[nH]c4=O)O[C@@H]3COP(=O)(O)O[C@@H]3C[C@H](n4cc(F)c(=O)[nH]c4=O)O[C@@H]3COP(=O)(O)O[C@@H]3C[C@H](n4cc(F)c(=O)[nH]c4=O)O[C@@H]3COP(=O)(O)O[C@@H]3C[C@H](n4cc(F)c(=O)[nH]c4=O)O[C@@H]3COP(=O)(O)O[C@@H]3C[C@H](n4cc(F)c(=O)[nH]c4=O)O[C@@H]3COP(=O)(O)O[C@@H]3C[C@H](n4cc(F)c(=O)[nH]c4=O)O[C@@H]3COP(=O)(O)O[C@@H]3C[C@H](n4cc(F)c(=O)[nH]c4=O)O[C@@H]3COP(=O)(O)OCCOCCOCCOCCOCCOCCO)[C@H](O)C2O)c(=O)n1` (stereo partly drawn), the growth in the experiment on SK-MEL-2 melanoma was 60.2%; in the experiment on EKVX NSCLC, 52%; with UO-31 renal it was 13.5%; in the experiment on TK-10 renal it was 56.3%; with ACHN renal, 11.7%; with CAKI-1 renal, 26.7%. Further, the growth was 46.5% in the experiment with A498 renal, 21.4% with CCRF-CEM leukemia and 26.8% in the experiment on MOLT-4 leukemia.

Consider `CN(C1c2ccccc2Oc2ccccc21)S(=O)(=O)c1cc(Cl)ccc1Cl`, for which the growth with SK-MEL-2 melanoma is 42.9%; with EKVX NSCLC, 57.7%; in the experiment with UO-31 renal, 49.5%; in the experiment on TK-10 renal it was 69%; in the experiment with ACHN renal, 53.4%; in the experiment on CAKI-1 renal, 54.2%. In addition, the values for the growth in the experiment with A498 renal, in the experiment on CCRF-CEM leukemia and with MOLT-4 leukemia were 20.9%, 42.7% and 43.3%, respectively.

For the molecule `Cc1ccc(Cl)cc1Nc1nc(C(F)(F)F)ccc1C(=O)N/N=C/c1c(Cl)cccc1Cl`, the growth was 0.639% (active) in the experiment on SK-MEL-2 melanoma; 4.91% (active) in the experiment with EKVX NSCLC; -23.3% (active) in the experiment with UO-31 renal; 22.7% in the experiment with TK-10 renal; 0.0524% (active) with ACHN renal; -12.5% (active) with CAKI-1 renal. Besides, the growth is -13.3% (active) in the experiment on A498 renal, -21.2% (active) in the experiment on CCRF-CEM leukemia and 8.23% (active) in the experiment with MOLT-4 leukemia.

Take `CCc1c(C(=O)NCc2c(O)ccc3cccc(O)c23)[nH]c(C)c1C(C)=O`: the growth in the experiment on SK-MEL-2 melanoma was 32.7%; in the experiment with EKVX NSCLC, 27.6%; with UO-31 renal it was 12.5%; in the experiment on TK-10 renal it was 46.8%; with ACHN renal, 11.6%; in the experiment on CAKI-1 renal, 34.2%. Further, the growth in the experiment on A498 renal was 49.3%; with CCRF-CEM leukemia, 16.6%; in the experiment on MOLT-4 leukemia it was 19.6%.
